Test [1] is described as follows: qHTS Assay for Identifying Gametocytocidal Compounds (AID 743244; active = well fitted curve in the direction sought with a large enough effect; an effect the other way counts as inactive or inconclusive; also: potency is read from the fitted curve at half-maximal effect;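 as to max response: % is scaled to controls: 0 for no effect and ±100 for the full control effect; actives lower the fluorescent signal which means gametocytes are killed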). The settings on record: P. falciparum 3D7 stage III-V gametocytes, alamarBlue, 72 h; max response: stronger effect = lower value. In outline:
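P. falciparum 3D7 stage III–V gametocytes (20,000 cells/well) were exposed to compounds for 72 h at 37 °C, 5% CO2. AlamarBlue was then added for 24 h; decreased resorufin fluorescence (Ex 525/Em 598 nm) indicated loss of viability.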

A short description of test [2]: qHTS profiling for inhibitors of Plasmodium falciparum (3D7) proliferation (AID 743322).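 Also: infected erythrocytes exposed to compound for 72 h before lysis; 100% = DMSO vehicle wells and 0% = 0.29 µM artemisinin.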 The settings on record: P. falciparum 3D7 proliferation; at 28.7 µM (top of the series). The method, boiled down:
(§1)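 Parasite DNA was quantified by SYBR Green I fluorescence (ex 485, em 535 nm) after overnight lysis in saponin/Triton buffer at room temperature. Cultures at 0.3% parasitemia and 2.5% hematocrit were first exposed to compound for 72 h at 37 C; signals were normalised to artemisinin (0.29 uM) and vehicle wells.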

Test [3] can be described thus: qHTS profiling for inhibitors of Plasmodium falciparum (HB3) proliferation (AID 743324; active = well fitted curve in the direction sought with a large enough effect; an effect the other way counts as inactive or inconclusive;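 also: 100% = DMSO vehicle wells and 0% = artemisinin-treated control wells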). The settings on record: Plasmodium falciparum HB3 blood-stage proliferation; at 28.7 µM (top of the series). In outline: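 SYBR Green fluorescence (485 ex/535 em) of lysed cultures, incubated overnight at room temperature in the dark, quantifies parasite DNA. Infected erythrocytes at 0.3% parasitemia and 2.5% hematocrit were exposed 72 h; values normalized to DMSO and 0.29 uM artemisinin controls.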

Test [4] can be described thus: qHTS profiling of the MIPE4 collection as inhibitors of Plasmodium falciparum (3D7) proliferation (AID 743344).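 Also: scaled between DMSO vehicle wells and 0.29 µM artemisinin as full inhibition.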 The settings on record: P. falciparum 3D7 in erythrocytes, SYBR Green DNA fluorescence, 72 h; at 28.5 µM (top of the series) unless noted. In outline: as §1
A short description of test [5]: qHTS profiling of the MIPE4 collection as inhibitors of Plasmodium falciparum (DD2) proliferation (AID 743345). The settings on record: P. falciparum Dd2 in erythrocytes, SYBR Green DNA, 72 h; at 28.5 µM (top of the series) unless noted. In outline: as §1
The nature of test [6]: qHTS profiling of the MIPE4 collection as inhibitors of Plasmodium falciparum (DD2) proliferation (Rep 2) (AID 743346). The settings on record: P. falciparum Dd2 in erythrocytes, SYBR Green DNA, 72 h; at 28.5 µM (top of the series) unless noted. In outline:
as §1

Test [7] is described as follows: qHTS profiling of the MIPE4 collection as inhibitors of Plasmodium falciparum (HB3) proliferation (AID 743347).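 Also: plate controls were DMSO vehicle wells for no effect and artemisinin wells for full effect.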 The settings on record: P. falciparum HB3 in erythrocytes, SYBR Green DNA, 72 h; at 28.5 µM (top of the series) unless noted. In outline: as §1
Test [8] is described as follows: High-throughput drug toxicity screening in the BPDCN cell line Gen2.2 (AID 1224824).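 Also: cells exposed to compounds for 48 h before reading.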 As to conditions: Gen2.2 BPDCN cells; at 45.8 µM (top of the series) unless noted. The method, boiled down:
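Seed 500 exponentially growing Gen2.2 cells/well; add compounds by pin tool; incubate 48 h, 37 °C, 5% CO2; add CellTiter-Glo, 15 min RT; read luminescence. % activity vs DMSO (100%) and bortezomib (0%).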

A short description of test [9]: High-throughput drug toxicity screening in the BPDCN cell line Cal-1 (AID 1224825). As to conditions: Cal-1 BPDCN cell viability, qHTS; at 45.8 µM (top of the series) unless noted. In outline: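 Viability of the BPDCN line Cal-1 is measured as ATP-based luminescence (CellTiter-Glo) following 48 h incubation with compounds. Percent activity uses DMSO-treated wells as 100% and 9.2 uM bortezomib as 0%.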

Test [10] can be described thus: qHTS assay for measurement of the activity of small molecule inhibitors on Zika virus induced Caspase-3 activity in human iPSC derived neural progenitor cells (hNPCs) (AID 1224857; active = well fitted curve in the direction sought with a large enough effect; an effect the other way counts as inactive or inconclusive; also: nearly all actives have a fitted effect of over 65% in size; also: potency is read from the fitted curve at half-maximal effect). In outline: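 hNPCs seeded 350 cells/well, cultured 16–20 h; compounds added 1 h before ZIKV (2 FFU/cell), 37 C 6 h. Caspase-Glo 3/7 luminescence after 30 min RT; % inhibition from induction scaled to uninfected (0%) and infected (100%) wells.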

Test [11] in a line: qHTS assay for measurement of the activity of small molecule inhibitors on Zika virus induced Caspase-3 activity in human astrocytoma cells (AID 1224859; active = well fitted curve in the direction sought with a large enough effect; an effect the other way counts as inactive or inconclusive; also: potency is read from the fitted curve at half-maximal effect). In outline: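 Luminescence read-out (Caspase-Glo 3/7, 30 min RT) of caspase activity in SNB-19 cells infected 6 h with ZIKV, 2 FFU/cell, after 1 h compound pretreatment; % inhibition from induction normalised to uninfected (0%) and infected (100%) wells.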

The nature of test [12]: qHTS profiling for inhibitors of Plasmodium falciparum (DD2) proliferation (AID 743323). As to conditions: lower = more inhibition; at 28.7 µM (top of the series). In outline:
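Parasite proliferation measured via DNA-dye fluorescence, as uninfected erythrocytes lack DNA. Cultures at 0.3% parasitemia and 2.5% hematocrit incubated 72 h with compound; signal scaled between vehicle and 0.29 uM artemisinin wells.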

These results are taken from PubChem BioAssay (NCATS).

Inconclusive results are not listed. Activity calls are given as the source filed them. Unless noted, no rule for the calls is given here.

Consider `Cc1ccc(C(=O)Nc2ccc(CN3CCN(C)CC3)c(C(F)(F)F)c2)cc1C#Cc1cnc2cccnn12`, for which, in test [1], the Potency is 18.7 µM (active). Also, the remaining parasite growth % (stronger effect = lower value) in test [2] was -1.18%. Moreover, in test [3], the remaining proliferation (% of control), lower = more inhibition is -1.05%. The same compound registered a parasite growth, % of DMSO control in test [4] of 6.07%. The parasite growth remaining, % of DMSO control (lower = more inhibition) in test [5] came to 7.34%. In [6], this compound displayed a parasite growth, % of control (lower = inhibition) of 13%. Besides, the growth, % of control in test [7] amounted to 8.37%. Besides, the cell viability, % of control (lower = more cytotoxic) in test [8] is 10.5%. For the same compound, in [9], the viability (% of control) worked out at 3.63%. The Potency result in [10] and in [11] was “inactive” throughout.

For `CC(=O)SC[C@@H](C)C(=O)N1CCC[C@H]1C(=O)N[C@@H](Cc1ccccc1)C(=O)O`, the max response in test [1] is 7.13% (inactive). In addition, the remaining parasite growth % (stronger effect = lower value) in [2] is 106%. Further, the activity, percent of control in test [12] was 103%. In addition, the parasite growth, % of DMSO control in [4] turned out to be 100%. Further, in [5], the parasite growth remaining, % of DMSO control (lower = more inhibition) came to 102%. The compound also came in with a growth, % of control in [7] of 111%. Further, the cell viability, % of control (lower = more cytotoxic) in test [8] came to 132%. Besides, in test [9], the viability (% of control) came out at 123%. Besides, the Potency result in test [10] and in test [11] was “inactive” in each case.

Turning to `CC[C@@H]1C(=O)N(C)c2cnc(Nc3ccc(C(=O)NC4CCC(N5CCN(CC6CC6)CC5)CC4)cc3OC)nc2N1C(C)C` (some centres not stated), in [1], the Potency is 7.43 µM (active). In test [2], the remaining parasite growth % (stronger effect = lower value) was -0.343%. Besides, the activity, percent of control in [12] worked out at 1.64%. This compound registered a parasite growth, % of DMSO control in test [4] of 4.79%. In addition, the parasite growth remaining, % of DMSO control (lower = more inhibition) in [5] was 5.71%. This compound also showed a parasite growth, % of control (lower = inhibition) in [6] of 17.4%. Besides, the growth, % of control in [7] was determined as 6.88%. The cell viability, % of control (lower = more cytotoxic) in [8] worked out at 2.88%. Besides, the viability (% of control) in test [9] is 3.23%. For the same compound, the Potency entry in test [10] and in [11] was “inactive” throughout.

In the case of `Cc1cnc(Nc2ccc(F)cc2Cl)nc1-c1c[nH]c(C(=O)N[C@H](CO)c2cccc(Cl)c2)c1`, in test [1], the max response is -28.2% (inactive). The remaining parasite growth % (stronger effect = lower value) in test [2] stood at 7.37%. Also, the remaining proliferation (% of control), lower = more inhibition in [3] is 6.37%. The compound further returned a parasite growth, % of DMSO control in test [4] of 7.48%. The parasite growth remaining, % of DMSO control (lower = more inhibition) in [5] came out at 8.92%. In test [6], this compound had a parasite growth, % of control (lower = inhibition) of 12.8%. Also, the cell viability, % of control (lower = more cytotoxic) in test [8] was determined as 4.9%. Moreover, the viability (% of control) in [9] was 1.37%. Moreover, the Potency result in [10] and in test [11] was “inactive” throughout.

For the compound `Cc1cc(Nc2cc(NC(=O)c3c(Cl)cccc3Cl)ccn2)nc(N)n1`, the remaining parasite growth % (stronger effect = lower value) in test [2] was determined as 0.674%. Further, in [12], the activity, percent of control was 6.07%. The remaining proliferation (% of control), lower = more inhibition in test [3] is -0.262%. In test [4], the parasite growth, % of DMSO control is 5.6%. For the same compound, the parasite growth remaining, % of DMSO control (lower = more inhibition) in [5] worked out at 6.82%. The compound also had a parasite growth, % of control (lower = inhibition) in test [6] of 10.1%. The same compound came in with a growth, % of control in test [7] of 8.82%. For the same compound, the cell viability, % of control (lower = more cytotoxic) in test [8] is 12.1%. In addition, in [9], the viability (% of control) stood at 8.08%. In addition, the Potency entry in test [10] and in test [11] was “inactive” in each case.

For the compound `COc1cc2c(Oc3ccc(NC(=O)C4(C(=O)Nc5ccc(F)cc5)CC4)cc3F)ccnc2cc1OCCCN1CCOCC1`, in test [1], the Potency is 18.7 µM (active). Besides, the remaining parasite growth % (stronger effect = lower value) in test [2] was -2.01%. Besides, the remaining proliferation (% of control), lower = more inhibition in [3] is -0.88%. In test [4], this compound yielded a parasite growth, % of DMSO control of 7.43%. In addition, the parasite growth remaining, % of DMSO control (lower = more inhibition) in [5] worked out at 5.88%. The same compound yielded a parasite growth, % of control (lower = inhibition) in test [6] of 20.2%. Besides, the growth, % of control in test [7] came to 8.86%. In [8], the cell viability, % of control (lower = more cytotoxic) amounted to 10.2%. The viability (% of control) in test [9] came to 4.49%. In addition, the Potency entry in [10] and in [11] was “inactive” in each case.

With `COCCn1c2c([n+](Cc3cnccn3)c1C)C(=O)c1ccccc1C2=O`, the remaining parasite growth % (stronger effect = lower value) in test [2] is -1.59%. In addition, the activity, percent of control in test [12] is -0.193%. The remaining proliferation (% of control), lower = more inhibition in test [3] was -1.98%. The parasite growth, % of DMSO control in test [4] was 9.02%. Moreover, the parasite growth remaining, % of DMSO control (lower = more inhibition) in test [5] amounted to 6.3%. Further, the parasite growth, % of control (lower = inhibition) in test [6] came to 11.6%. Besides, in [7], the growth, % of control came to 6.61%. Also, the cell viability, % of control (lower = more cytotoxic) in test [8] is 9.73%. In addition, the viability (% of control) in test [9] worked out at 3.5%. The Potency was 0.418 µM (active) in [10] and 1.32 µM (active) in [11].

Turning to `Cc1nc2cnc3ccc(C#Cc4cccnc4)cc3c2n1-c1ccc(C(C)(C)C#N)cc1`, in [2], the remaining parasite growth % (stronger effect = lower value) is -1.11%. Besides, in [12], the activity, percent of control amounted to 0.126%. Besides, the remaining proliferation (% of control), lower = more inhibition in test [3] is -0.656%. The compound also registered a parasite growth, % of DMSO control in test [4] of 4.38%. In addition, the parasite growth remaining, % of DMSO control (lower = more inhibition) in test [5] amounted to 7.19%. In [6], this compound registered a parasite growth, % of control (lower = inhibition) of 13.9%. Besides, in test [7], the growth, % of control was determined as 3.51%. Further, in test [8], the cell viability, % of control (lower = more cytotoxic) was 3.34%. Besides, the viability (% of control) in [9] worked out at 16.6%. Further, the Potency entry in test [10] and in test [11] was “inactive” throughout.

With `C=CC(=O)Nc1cc2c(Nc3ccc(F)c(Cl)c3)ncnc2cc1OCCCN1CCOCC1`, the remaining parasite growth % (stronger effect = lower value) in [2] was -0.797%. Also, the activity, percent of control in test [12] came out at 10.5%. Moreover, the remaining proliferation (% of control), lower = more inhibition in test [3] was 1.71%. In addition, the parasite growth, % of DMSO control in [4] came to 31.1%. Further, in test [5], the parasite growth remaining, % of DMSO control (lower = more inhibition) came out at 16%. The same compound gave a parasite growth, % of control (lower = inhibition) in [6] of 29.7%. In test [7], this compound had a growth, % of control of 3.29%. Besides, the cell viability, % of control (lower = more cytotoxic) in test [8] worked out at 5.62%. Moreover, the viability (% of control) in [9] turned out to be 11.2%. The Potency result in test [10] and in test [11] was “inactive” in each case.
